Measured values as given in PubChem BioAssay (Tox21).
Calls of active or inactive are those of the source. Where a call stands in place of a potency, no number is given. Calls come from the whole dose curve; as a rule, active = well fitted curve in the direction sought with a large enough effect in the repeat runs; inconclusive = weak or mixed curves; inactive = flat fitted curve, though single readings scatter.

test: qHTS assay to test for compound auto fluorescence at 460 nm (blue) in HepG2 cells (AID 720687); details: autofluorescence 405/460 nm, 1 h; series mostly up to 91.3 µM
Summary of the method: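 HepG2 cells in MEM with 10% FBS, attached overnight at 37 C, were exposed to compound or DMSO for 1 hr at 37 C, 5% CO2. Blue fluorescence was read at 405/460 nm, with triamterene as reference fluorophore.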

Row | Compound | Potency | fluorescence, % of fluorescent control
1 | CCN(CC)CCOC(=O)C1(c2ccccc2)CCCC1 | inactive | –
2 | CC(C)(C)c1ccc(OCC2CO2)cc1 (configuration not stated) | inactive | –
3 | COc1cc(C(C)(C)C)c(O)c(C(C)(C)C)c1 | inactive | –
4 | Cc1ccccn1 | inactive | –
5 | CCOc1ccc(NC(=O)CC(C)=O)cc1 | inactive | –
6 | CC(=O)/C=C/C1C(C)=CCCC1(C)C (configuration not stated) | inactive | –
7 | CCCCOC(=O)/C=C\C(=O)OCCCC | inactive | –
8 | N#CCCNCCC#N | inactive | –
9 | CCCOc1ccc2nc(NC(=O)OC)[nH]c2c1 | inactive | –
10 | O=C1c2cccc(O)c2C(=O)c2c(O)cc(CO)cc21 | inactive | –
11 | CCOC(=O)C1=NN(c2ccccc2)C(=O)C1 | inactive | –
12 | CC(=O)SCc1ccco1 | inactive | –
13 | Cc1ccccc1N=Nc1ccc(N=Nc2c(O)ccc3ccccc23)c(C)c1 | inactive | –
14 | CN(C(=O)CCCOc1ccc2[nH]c(=O)ccc2c1)C1CCCCC1 | inactive | –
15 | CCN(CC)C(C)CN1c2ccccc2Sc2ccccc21 (configuration not stated) | – | -0.0255% [at 18.6 µM] (inactive)
16 | Cc1ccc(C(=O)C(C)CN2CCCCC2)cc1 (configuration not stated) | inactive | –
17 | O=C(O)Cn1c(C(=O)Nc2nc(-c3ccccc3Cl)cs2)cc2ccccc21 | inactive | –
